Screens as filed in PubChem BioAssay.
HT1080NT lethal: kills 2HG-producing HT-1080-NT fibrosarcoma cells; AID 686970; HT-1080-NT fibrosarcoma viability, CellTiter-Glo ATP luminescence, 48 h; 360,000 compounds, 1.6% hits; Potency, µM (doses to about 46.1 µM), hits mostly cytotoxic;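 further: NT is the 2HG producing partner of a matched IDH1 knockdown line; nearly all actives have a fitted effect of over 55% in size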
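Luminescent CellTiter-Glo readout after 48 hours of compound exposure at 37 degrees C defined viability of HT-1080-NT cells. Activity was normalized to DMSO wells and cell-free media wells; concentration-response curves were fitted and assigned curve classes.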
IL1B secr inh: inflammasome signaling inhibition, IL-1 beta readout. THP-1 LPS/ATP IL-1B secretion, AlphaLISA, 16 h; active compounds read low. 360,000 compounds, 4.7% hits. activity change, % at 57.5 µM. AID 743279; in the data active means activity change below about -50%; inconclusive means mostly about -30% to -49%
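THP-1 cells pretreated 1 hr with compounds (up to 57.5 uM final), then stimulated with LPS (250 ng/mL final) plus ATP (1.25 mM final); secreted IL-1B measured by AlphaLISA after 16 hr, decreased signal indicating inhibition.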
DT40 TDP1 CPT: growth inhibition of DT40 Tdp1-/-;hTDP1 cells with camptothecin (screen for TDP1 inhibitors). chicken DT40 Tdp1-/-;hTDP1 cells + 20 nM CPT, ATP luminescence, 48 h. Potency, µM (doses to about 46.2 µM), actives largely listed as inhibitors. 420,000 compounds, 12% hits; further: nearly all actives have a fitted effect of over 55% in size
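Chicken DT40 Tdp1-/- cells stably complemented with human TDP1 were seeded at 400 cells/well in medium containing 20 nM camptothecin, exposed to pin-transferred compounds, and grown at 37 °C for at least 48 hr. Viability was read as ATP luminescence.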
HT1080 IDH1KD tx: toxicity to HT-1080 IDH1 knockdown cells (counter line). AID 686971. 360,000 compounds, 2% hits. HT-1080 IDH1 knockdown viability, ATP luminescence, 48 h. Potency, µM (titrated, usually from 46.1 µM), hits mostly cytotoxic
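Knockdown cells (IDH1KD HT-1080) received compounds 2 h after plating at 750 cells/well and were kept 48 h at 37 °C in 5% FBS RPMI. A CellTiter-Glo luminescence read gave % activity for curve fitting.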
TDP1 cell noCPT: qHTS for Inhibitors of human tyrosyl-DNA phosphodiesterase 1 (TDP1): qHTS in cells in absence of CPT; 420,000 compounds, 15% hits; DT40 Tdp1-/- hTDP1 cells, no CPT, ATP luminescence, 48 h; Potency, µM (highest dose often 46.2 µM), usual class: inhibitors; further: nearly all actives have a fitted effect of over 55% in size
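Cells were dispensed at 400 per well, compounds added by pin tool, plates incubated ≥48 hr at 37 °C, then CellTiter-Glo added for 30 min at room temperature before luminescence reading. Line: DT40 Tdp1-/- complemented with hTDP1; camptothecin omitted.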
Numbers stand for hits; n = inactive; u = inconclusive; x = not tested or not shown; ! = a repeat was not active; [ ] = remark or other dose. A selection: hits, their analogues and other compounds. The true share with any hit is near 19%. Unless noted, the call rests on the fitted dose curve; in most records, active means well fitted curve in the direction sought with a large enough effect; inconclusive means small, poorly fitted or top-dose-only effect, or another doubt; inactive means no such curve, though single readings can be large; an effect the other way counts as inactive or inconclusive.

SMILES	HT1080NT lethal	IL1B secr inh	DT40 TDP1 CPT	HT1080 IDH1KD tx	TDP1 cell noCPT
Cc1csc(NC(=O)CSc2ccc(-c3ccccn3)nn2)n1	n	n	u	u	26µM
Cc1c(Cl)cccc1NC(=O)CCN1CCOCC1	n	n	n	n	n
CC(=O)C1(C)CCC2C3C=C(C)C4=CC(=O)CCC4(C)C3CCC21C (configuration not stated)	n	-73.2	18.4µM	n	23.1µM
Oc1c(C(c2ccc(Cl)cc2Cl)N2CCOCC2)sc2nc(-c3ccco3)nn12 (configuration not stated)	x	x	n	x	u
CCOC(=O)c1cc2c(OC)c(OC)ccc2c2[nH]cc(C#N)c(=O)c12	n	n	n	n	u
O=C(C[C@@H]1C/C=C\C[C@@H](NC(=O)OCC2c3ccccc3-c3ccccc32)C(=O)OCCNC1=O)N[C@@H](CO)Cc1ccccc1	n	n	9.2µM	n	8.2µM
Cc1sc(NC(=O)CCS(=O)(=O)c2ccccc2)c(C#N)c1C	n	n	23µM	n	u
O=[N+]([O-])c1cc2c(cc1[N+](=O)[O-])OCCOCCOCCOCCO2	n	-85.7	n	n	n
CN(Cc1ccccc1)C(=O)C(=O)c1ccccc1	n	n	n	n	n
COCCC(=O)N1CCC(Oc2ccc(C(=O)NCCCC3CCCC3)cc2)CC1	n	n	20.6µM	n	20.6µM
O=S(=O)(Nc1ccc(O)c2ccccc12)c1cccs1	26µM	-99	2.1µM	21µM	4.6µM
COc1cccc(C2=CC(c3ccccc3)n3nnnc3N2)c1 (configuration not stated)	7.94µM	n	5.8µM	u	3.66µM
COc1ccccc1N(Cc1ccccc1)S(=O)(=O)c1cccc(C(=O)Nc2cc(C)ccn2)c1	n	u	u	u	26µM
CCOc1ccc(S(=O)(=O)N2CCN(CC)CC2)cc1NC(=O)c1ccccc1F	n	n	n	n	u
CCOc1ccccc1N1CC(c2nc3ccccc3n2CCCOc2ccccc2OC)CC1=O (configuration not stated)	x	x	u	x	n
COc1ccc(C(=O)CN2CC(C)SC2=Nc2ccc(Cl)cc2)cc1 (configuration not stated)	n	n	u	n	23µM
Cn1nc(C(=O)Nc2cccnc2)c2ccccc2c1=O	n	n	u	n	u
COc1ccc(-c2cc(C(=O)OCC(=O)N(C)C3CCS(=O)(=O)C3)c3ccccc3n2)cc1OC (configuration not stated)	n	-62	u	n	u
CC1CCC(C(C)C)C(OCC(O)CN2CCN(Cc3ccccc3)CC2)C1 (configuration not stated)	23.1µM	u	13µM	u	14.6µM
CC(=O)Nc1cc(-c2cccc(F)c2)cn2c(-c3ccccc3)cnc12	n	n	18.4µM	n	u
O=[N+]([O-])c1ccc2nccn2c1	n	n	n	n	n
CCN1CCN(C(=S)NCCc2ccccc2)CC1	n	n	n	n	n
COc1cc(/C=C/C(=O)OCC(=O)NC(=O)NC(C)C)cc(S(=O)(=O)N2CCc3ccccc32)c1OC	u	u	u	n	20.6µM
CCOC(=O)c1ccc(N=Cc2nc3ccccc3n2C)cc1	n	n	u	n	18.4µM
CCOC(=O)CSC1=C(C#N)C(c2ccccc2OC)CC(=O)N1 (configuration not stated)	u	n	16µM	18µM	16µM
SMILES	HT1080NT lethal	IL1B secr inh	DT40 TDP1 CPT	HT1080 IDH1KD tx	TDP1 cell noCPT
Cc1ccccc1NC(=O)c1ccc(CN(c2ccccc2)S(=O)(=O)c2ccccc2)cc1	n	n	u	n	u
O=C(COc1ccccc1C(=O)c1cnn(-c2ccccc2)c1)Nc1ccccc1	u	n	u	u	14.6µM
COCCNC(=O)C(=O)NNC(=O)CCc1ccccc1	n	n	n	n	n
Cc1nc(N2N=C3/C(=C/c4ccc(F)cc4)CCCC3C2c2ccc(F)cc2)sc1C(=O)N(C)C (configuration not stated)	n	n	u	n	29µM
CCCNC(=O)Cn1c(=O)/c(=C/c2ccc(-c3cccc([N+](=O)[O-])c3)o2)s/c1=C\C(=O)C(C)(C)C	n	n	u	n	u
CCOc1ccc2oc(C(=O)OCC(=O)N3CC(C)OC(C)C3)c(C)c2c1 (configuration not stated)	n	n	n	n	u
O=C(c1cc2c(F)cccc2s1)N1CCCC1	n	n	n	n	n
O=C(Nc1nccs1)c1ccc(S(=O)(=O)N2CCOCC2)cc1	n	n	u	n	16µM
COc1ccc(CN2C(=O)C(CC(=O)NCCc3ccccn3)CC(C(=O)N(C(C)C)C(C)C)=C2C)cc1 (configuration not stated)	n	n	u	n	u
CNCc1c(OCc2ccccc2)ccc2ccccc12	n	-86	u	u	u
Cc1ccc(-n2nc(C)c(C(=O)N3CCN(C(=O)c4ccco4)CC3)c2-n2cccc2)cc1	n	u	u	n	n
COc1ccc(S(=O)(=O)Nc2cc(SCC(=O)O)c(O)c3ccccc23)cc1	u	-59	3.3µM	n	5.2µM
Cc1ccc(CNC(=O)c2c(-c3ccccc3)sc3ccccc23)o1	n	n	u	n	16.4µM
C/C(CC(=O)Nc1ccc(C)c(Cl)c1)=N\NC(=O)c1cccc(O)c1	n	n	u	n	n
COc1ccc(NC(=O)CCNC(=O)c2ccco2)c(OC)c1	n	n	n	n	n
Cc1ccn2cc(CNC(=O)c3cccc(C(F)(F)F)c3)nc2c1	x	x	n	x	n
CCn1c(=O)c2c(nc(SCC(=O)N3CCCC(C)C3)n2C)n(C)c1=O (configuration not stated)	n	n	n	n	n
Cc1cccc(CSc2cn(CC(=O)N3CCCC3)c3ccccc23)c1	x	x	26µM	x	16µM
CC(=O)CC1c2cc(F)ccc2C=C(c2ccsc2)N1c1ccc(C#CC2(O)CCCCC2)cc1 (configuration not stated)	u	n	u	u	23µM
CSc1cccc(Nc2cc(C(=O)NCCc3ccc(Cl)cc3)c3ccccc3n2)c1	x	x	4.6µM	x	7.3µM
O=C(Nc1ccc(N=Nc2ccccc2)cc1)c1ccc(Cl)cc1Cl	n	n	u	n	u
CCOc1cc(C(=O)NCC(c2ccc(N(C)C)cc2)N2CCOCC2)cc(OCC)c1OCC (configuration not stated)	x	x	21µM	x	18µM
CC(NC(=O)CC1CCCCC1)c1ccccc1 (configuration not stated)	n	n	n	n	n
O=C(COc1ccccc1)Nc1nc(-c2cccnc2)cs1	n[9.24 µM]	n	u	n	u
CC(=O)c1cccc(-c2ccnc3c2CC(C(=O)NCc2ccc(N4CCN(C)CC4)cc2)O3)c1 (configuration not stated)	n	n	n	n	u
